Measured values reported in PubChem BioAssay (NCI).
About 79,000 compounds went through this panel and 15% of them were active in at least one assay; those are over-represented in the sample as a whole. The source made the active and inactive calls. Cut-off read from the data, not from the text of the source: active = growth inhibition above about 70%; inactive = the rest.

Experiments:
[1] = NCI Yeast Anticancer Drug Screen. Data for the rad52 strain (AID 147);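 note: 0% = growth of vehicle-treated control cultures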; details: S. cerevisiae rad52 mutant growth inhibition, active compounds read high
How it was run: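 DNA repair-defective yeast; compound exposure; growth scored against vehicle controls.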

[2] = NCI Yeast Anticancer Drug Screen. Data for the wt1 strain (AID 149);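 note: 0% = growth of vehicle-treated wt1 cultures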; details: S. cerevisiae wt1 strain (SPY 50644) growth inhibition, active compounds read high
How it was run: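 Growth inhibition read against vehicle controls after compound exposure of the wt1 yeast strain.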

[3] = NCI Yeast Anticancer Drug Screen. Data for the rad50EPP+ strain (AID 151);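 note: 0% = growth of vehicle-treated control cultures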; details: S. cerevisiae rad50 mutant strain, active compounds read high
How it was run: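 rad50EPP+ yeast treated with test compounds. Readout: growth vs vehicle control.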

[4] = NCI Yeast Anticancer Drug Screen. Data for the mgt1 strain (AID 153); details: S. cerevisiae mgt1 mutant growth inhibition, active compounds read high
How it was run: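 Growth inhibition relative to vehicle controls was scored for the mgt1 yeast strain after compound exposure.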

[5] = NCI Yeast Anticancer Drug Screen. Data for the rad50 strain (AID 155);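 note: 0% = growth of vehicle-only cultures of the same strain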; details: S. cerevisiae rad50 strain growth inhibition, active compounds read high
How it was run: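 Readout: growth inhibition relative to vehicle-treated cultures. Compound exposure was carried out in a genetically defined yeast strain deficient in DNA damage repair.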

[6] = NCI Yeast Anticancer Drug Screen. Data for the mec2-1 strain (AID 157); details: S. cerevisiae mec2-1 strain, active compounds read high
How it was run: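 Growth inhibition is read against vehicle-treated controls after compound exposure of the mec2-1 yeast strain, which is defective in DNA damage repair or cell cycle control.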

[7] = NCI Yeast Anticancer Drug Screen. Data for the rad14 strain (AID 159);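 note: 0% = growth of vehicle-treated control cultures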; details: S. cerevisiae rad14 strain growth inhibition, active compounds read high
How it was run: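 Growth inhibition vs vehicle controls; genetically altered yeast strain (DNA damage repair defect) treated with test compounds.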

[8] = NCI Yeast Anticancer Drug Screen. Data for the sgs1 mgt1 strain (AID 161);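 note: 0% = growth of cultures given vehicle only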; details: S. cerevisiae sgs1 mgt1 strain, active compounds read high
How it was run: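 This yeast growth screen uses a strain with defined DNA-repair lesions; compound-treated growth is compared with vehicle-treated growth.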

[9] = NCI Yeast Anticancer Drug Screen. Data for the CLN2oe strain (AID 163);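 note: 0% = growth of vehicle-only control cultures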; details: S. cerevisiae CLN2oe strain, active compounds read high
How it was run: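 Compound-treated yeast; growth vs vehicle ctrl = % inhibition. Genetically altered strain (cell-cycle control).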

[10] = NCI Yeast Anticancer Drug Screen. Data for the cln2 rad14 strain (AID 165);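 note: 0% = growth equal to vehicle treated cultures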; details: S. cerevisiae cln2 rad14 strain, active compounds read high
How it was run: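 Growth inhibition, relative to vehicle-treated controls, is the read-out. The test organism is a yeast strain with defined genetic alterations, cln2 rad14.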

[11] = NCI Yeast Anticancer Drug Screen. Data for the bub3 strain (AID 167); details: S. cerevisiae bub3 mutant strain, active compounds read high
How it was run: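 Readout: yeast growth inhibition, expressed relative to vehicle-only wells. The test organism is a mutant strain from a panel with lesions in DNA repair or checkpoint genes.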

[12] = NCI Yeast Anticancer Drug Screen. Data for the wt2 strain (AID 169);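 note: 0% = growth of vehicle-treated yeast cultures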; details: S. cerevisiae wt2 strain growth inhibition, active compounds read high
How it was run: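 Compound exposure of yeast; growth compared with vehicle controls; inhibition reported.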

[13] = NCI Yeast Anticancer Drug Screen. Data for the mlh1 strain (AID 171);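 note: 0% = growth of vehicle-treated control cultures of the same strain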; details: S. cerevisiae mlh1 strain growth inhibition, active compounds read high
How it was run: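 Compounds are applied to a genetically altered yeast strain, and its growth is compared with that of vehicle-treated cultures to give percent inhibition.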

[14] = NCI Yeast Anticancer Drug Screen. Data for the sgs1 strain (AID 173);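 note: 0% = growth of vehicle-only control cultures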; details: S. cerevisiae sgs1 mutant, active compounds read high
How it was run: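 Compounds applied to genetically altered yeast; growth compared with vehicle-treated cultures to give % inhibition.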

[15] = NCI Yeast Anticancer Drug Screen. Data for the mlh1 rad18 strain (AID 175); details: S. cerevisiae mlh1 rad18 strain growth inhibition, active compounds read high
How it was run: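 Cells of a genetically altered yeast strain, deficient in DNA damage repair, were treated with compound. Their growth was then compared with that of vehicle-treated cultures to give inhibition.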

[16] = NCI Yeast Anticancer Drug Screen. Data for the rad18 strain (AID 177); details: S. cerevisiae rad18 mutant growth inhibition, active compounds read high
How it was run: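 Compounds are applied to a repair-deficient yeast strain, and growth is compared with that of vehicle-treated cultures to give percent inhibition.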

[17] = at 5.0 µM (retest, dose inferred, filed as 0.5)
[18] = at 50.0 µM (retest, dose inferred, filed as 5.0)

Measured: growth inhibition

CCOc1ccc(C(=O)CCC(=O)O)c(C)c1
inactive: [1]; at 1.2 µM -1% | [1]; at 3.7 µM 0% | [1]; at 11.0 µM -5% | [1]; at 33.0 µM -1% | [1]; at 100.0 µM 4% | [2]; at 1.2 µM 3% | [2]; at 3.7 µM -1% | [2]; at 11.0 µM 4% | [2]; at 33.0 µM 5% | [2]; at 100.0 µM 17% | [3]; at 1.2 µM -2% | [3]; at 3.7 µM -2% | [3]; at 11.0 µM 0% | [3]; at 33.0 µM -3% | [3]; at 100.0 µM 3% | [4]; at 1.2 µM -4% | [4]; at 3.7 µM -3% | [4]; at 11.0 µM 1% | [4]; at 33.0 µM 2% | [4]; at 100.0 µM 21% | [5]; at 1.2 µM -2% | [5]; at 3.7 µM 4% | [5]; [17] 13% | [5]; at 11.0 µM 1% | [5]; at 33.0 µM 8% | [5]; [18] 14% | [5]; at 100.0 µM 12% | [6]; at 1.2 µM 0% | [6]; at 3.7 µM -7% | [6]; [17] -10% | [6]; at 11.0 µM -16% | [6]; at 33.0 µM 4% | [6]; [18] 13% | [6]; at 100.0 µM 15% | [7]; at 1.2 µM 0% | [7]; at 3.7 µM 1% | [7]; at 11.0 µM 7% | [7]; at 33.0 µM 13% | [7]; at 100.0 µM 25% | [8]; [17] 9% | [8]; [18] 4% | [9]; at 1.2 µM 0% | [9]; at 3.7 µM -1% | [9]; at 11.0 µM 4% | [9]; at 33.0 µM 12% | [9]; at 100.0 µM 20% | [10]; [17] -12% | [10]; [18] 44% | [11]; at 1.2 µM -9% | [11]; at 3.7 µM -11% | [11]; [17] -17% | [11]; at 11.0 µM -1% | [11]; at 33.0 µM -8% | [11]; [18] 14% | [11]; at 100.0 µM 36% | [12]; at 1.2 µM 1% | [12]; at 3.7 µM 2% | [12]; at 11.0 µM 2% | [12]; at 33.0 µM 6% | [12]; at 100.0 µM 16% | [13]; at 1.2 µM -2% | [13]; at 3.7 µM -6% | [13]; at 11.0 µM -10% | [13]; at 33.0 µM 3% | [13]; at 100.0 µM 12% | [14]; at 1.2 µM 0% | [14]; at 3.7 µM -1% | [14]; at 11.0 µM 1% | [14]; at 33.0 µM 1% | [14]; at 100.0 µM 8% | [15]; [17] 16% | [15]; [18] -1%

COc1cc(NCc2ccc3nc(N)nc(N)c3c2C)cc(OC)c1OC
inactive: [1]; at 1.2 µM 1% | [1]; at 3.7 µM 5% | [1]; at 11.0 µM 17% | [1]; at 33.0 µM 37% | [1]; at 100.0 µM 68% | [2]; at 1.2 µM -1% | [2]; at 3.7 µM -4% | [2]; at 11.0 µM -6% | [2]; at 33.0 µM -7% | [2]; at 100.0 µM 1% | [3]; at 1.2 µM -5% | [3]; at 3.7 µM -4% | [3]; at 11.0 µM -4% | [3]; at 33.0 µM 6% | [3]; at 100.0 µM 27% | [4]; at 1.2 µM -3% | [4]; at 3.7 µM -6% | [4]; at 11.0 µM -7% | [4]; at 33.0 µM -7% | [4]; at 100.0 µM 37% | [5]; at 1.2 µM -3% | [5]; at 3.7 µM -3% | [5]; at 11.0 µM 7% | [5]; at 33.0 µM 28% | [5]; at 50.0 µM -7.65% | [6]; at 1.2 µM -4% | [6]; at 3.7 µM 8% | [6]; at 11.0 µM 39% | [6]; at 50.0 µM 54.6% | [7]; at 1.2 µM -2% | [7]; at 3.7 µM -6% | [7]; at 11.0 µM -8% | [7]; at 33.0 µM -5% | [7]; at 100.0 µM 43% | [8]; at 50.0 µM 0.6% | [9]; at 1.2 µM -8% | [9]; at 3.7 µM -18% | [9]; at 11.0 µM -17% | [9]; at 33.0 µM -16% | [9]; at 100.0 µM 30% | [10]; at 50.0 µM -1.2% | [11]; at 1.2 µM -13% | [11]; at 3.7 µM -15% | [11]; at 11.0 µM -15% | [11]; at 33.0 µM -24% | [11]; at 50.0 µM -46.8% | [11]; at 100.0 µM 43% | [12]; at 1.2 µM -4% | [12]; at 3.7 µM -5% | [12]; at 11.0 µM -7% | [12]; at 33.0 µM -2% | [12]; at 100.0 µM 46% | [13]; at 1.2 µM -4% | [13]; at 3.7 µM -6% | [13]; at 11.0 µM -5% | [13]; at 33.0 µM 5% | [13]; at 100.0 µM 56% | [14]; at 1.2 µM -2% | [14]; at 3.7 µM -2% | [14]; at 11.0 µM 5% | [14]; at 33.0 µM 22% | [15]; at 50.0 µM -74.6% | [16]; at 1.2 µM -6% | [16]; at 3.7 µM -2% | [16]; at 11.0 µM 1% | [16]; at 33.0 µM 20%
active: [5]; at 100.0 µM 78% | [6]; at 33.0 µM 82% | [6]; at 100.0 µM 95% | [14]; at 100.0 µM 75% | [16]; at 100.0 µM 77%

N#C/C(=C1C=C(Br)/C(=N\O)C=C\1Cl)c1cccc2ccccc12
inactive: [1]; at 1.2 µM 15% | [1]; at 3.7 µM 16% | [2]; at 1.2 µM -1% | [2]; at 3.7 µM 4% | [3]; at 1.2 µM 18% | [3]; at 3.7 µM 36% | [3]; at 11.0 µM 63% | [3]; at 33.0 µM 55% | [4]; at 1.2 µM 11% | [4]; at 3.7 µM 4% | [5]; at 1.2 µM 28% | [5]; at 3.7 µM 44% | [6]; at 1.2 µM 2% | [6]; at 3.7 µM 18% | [7]; at 1.2 µM -14% | [7]; at 3.7 µM -10% | [7]; at 11.0 µM 55% | [8]; [17] 5% | [9]; at 1.2 µM -15% | [9]; at 3.7 µM 27% | [9]; at 11.0 µM 63% | [10]; [17] 25% | [11]; at 1.2 µM 33% | [11]; at 3.7 µM 49% | [11]; [17] 59% | [14]; at 1.2 µM 15% | [14]; at 3.7 µM 18%
active: [1]; at 11.0 µM 94% | [1]; at 33.0 µM 93% | [1]; at 100.0 µM 95% | [2]; at 11.0 µM 84% | [2]; at 33.0 µM 86% | [2]; at 100.0 µM 96% | [3]; at 100.0 µM 88% | [4]; at 11.0 µM 79% | [4]; at 33.0 µM 85% | [4]; at 100.0 µM 97% | [5]; [17] 99% | [5]; at 11.0 µM 91% | [5]; at 33.0 µM 87% | [5]; [18] 98% | [5]; at 50.0 µM 89.2% | [5]; at 100.0 µM 94% | [6]; [17] 100% | [6]; at 11.0 µM 89% | [6]; at 33.0 µM 91% | [6]; [18] 98% | [6]; at 50.0 µM 90.7% | [6]; at 100.0 µM 94% | [7]; at 33.0 µM 70% | [7]; at 100.0 µM 96% | [8]; [18] 96% | [9]; at 33.0 µM 86% | [9]; at 100.0 µM 93% | [10]; [18] 95% | [11]; at 11.0 µM 94% | [11]; at 33.0 µM 93% | [11]; [18] 93% | [11]; at 100.0 µM 95% | [14]; at 11.0 µM 82%
